Test results: PubChem BioAssay AID1159580 (chemical genetic matrix, 2015)
Values joined by “and” are separate entries in the source; they are usually repeats but may differ in a detail not shown here. Equal entries are not always repeated. Among all 5,500 compounds or so, about 2,000 (36%) were called active. Not shown: some 18% with an inconclusive outcome. No stated cut-off is given here; in the data, active means normalized growth mostly below about 0.91 (no sharp cut-off); inconclusive means no clear call, values can overlap the other calls; inactive means mostly above about 0.92. Some of the results follow.

Assay: chemical genetic growth profiling, strain panel (AID 1159580);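 further: tested at 20 µM; growth read once vehicle control cultures reached saturation at 30 °C; 1 = growth at the plate median or of vehicle wells; lower values mean less growth of the strain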
Details: S. cerevisiae deletion strains, growth OD

Measured: normalized growth

O=C1OC(c2ccc(O)cc2)(c2ccc(O)cc2)c2ccccc21
inactive: locus YAL013W, strain DEP1, active compounds read low 0.999 | locus YAL021C, strain ccr4, active compounds read low 0.977 | locus YAL026C, strain drs2, active compounds read low 0.978 | locus YAL030W, strain snc1, active compounds read low 0.994 | locus YBL061C, strain skt5, active compounds read low 0.984 | locus YBR009C, strain hhf1, active compounds read low 0.988 | locus YBR021W, strain FUR4, active compounds read low 1.01 | locus YBR023C, strain chs3, active compounds read low 0.994 | locus YBR171W, strain sec66, active compounds read low 0.981 | locus YBR229C, strain ROT2, active compounds read low 0.997 | locus YBR231C, strain swc5, active compounds read low 0.974 | locus YBR279W, strain paf1, active compounds read low 0.988 | locus YCL011C, strain gbp2, active compounds read low 0.968 | locus YCL016C, strain dcc1, active compounds read low 1.01 | locus YCL029C, strain bik1, active compounds read low 0.972 | locus YCL061C, strain MRC1, active compounds read low 1 | locus YCL069W, strain vba3, active compounds read low 0.969 | locus YCR088W, strain abp1, active compounds read low 1 | locus YDL005C, strain med2, active compounds read low 0.97 | locus YDL035C, strain GPR1, active compounds read low 0.986 | locus YDL040C, strain nat1, active compounds read low 0.986 | locus YDL074C, strain BRE1, active compounds read low 0.98 | locus YDL101C, strain DUN1, active compounds read low 0.98 | locus YDL134C, strain PPH21, active compounds read low 0.989 | locus YDL185W, strain tfp1, active compounds read low 0.954 | locus YDL192W, strain arf1, active compounds read low 0.974 | locus YDR001C, strain nth1, active compounds read low 0.965 | locus YDR069C, strain doa4, active compounds read low 0.959 | locus YDR101C, strain arx1, active compounds read low 0.973 | locus YDR137W, strain rgp1, active compounds read low 0.976 | locus YDR150W, strain NUM1, active compounds read low 1 | locus YDR159W, strain sac3, active compounds read low 0.969 | locus YDR162C, strain NBP2, active compounds read low 0.992 | locus YDR195W, strain ref2 0.973 | locus YDR297W, strain sur2, active compounds read low 0.996 | locus YDR318W, strain mcm21, active compounds read low 0.949 | locus YDR335W, strain msn5, active compounds read low 0.97 | locus YDR388W, active compounds read low 0.973 | locus YDR392W, strain spt3, active compounds read low 0.958 | locus YDR502C, strain sam2, active compounds read low 0.96 | locus YEL003W, strain gim4, active compounds read low 0.964 | locus YEL037C, strain rad23, active compounds read low 0.983 | locus YEL061C, strain CIN8 (second series), active compounds read low 0.962 | locus YEL061C, strain CIN8, active compounds read low 0.996 | locus YER015W, strain faa2, active compounds read low 0.977 | locus YER016W, strain bim1, active compounds read low 0.984 | locus YER110C, active compounds read low 0.971 | locus YER111C, strain swi4, active compounds read low 0.995 | locus YER155C, strain BEM2, active compounds read low 0.994 | locus YER167W, strain BCK2, active compounds read low 0.997 | locus YFR010W, strain ubp6, active compounds read low 0.975 | locus YGL078C, strain dbp3, active compounds read low 0.984 | locus YGL086W, strain mad1, active compounds read low 0.992 | locus YGL167C, strain pmr1, active compounds read low 0.983 | locus YGL173C, strain kem1, active compounds read low 0.996 | locus YGL227W, strain vid30, active compounds read low 0.987 | locus YGL240W, strain doc1, active compounds read low 0.965 | locus YGL248W, strain PDE1, active compounds read low 0.996 | locus YGL253W, strain hxk2, active compounds read low 0.969 | locus YGR135W, strain pre9, active compounds read low 0.964 | locus YGR252W, strain gcn5, active compounds read low 1.03 | locus YHR013C, strain ard1, active compounds read low 0.954 | locus YHR027C, strain rpn1, active compounds read low 0.982 | locus YHR030C, strain SLT2, active compounds read low 0.986 | locus YHR079C, strain IRE1 (second series), active compounds read low 0.96 | locus YHR079C, strain IRE1, active compounds read low 0.953 | locus YHR094C, strain hxt1, active compounds read low 0.971 | locus YHR129C, strain ARP1, active compounds read low 0.995 | locus YHR142W, strain chs7, active compounds read low 0.977 | locus YHR200W, strain rpn10, active compounds read low 0.967 | locus YIL066C, strain RNR3, active compounds read low 0.996 | locus YIL073C, strain SPO22, active compounds read low 0.844 | locus YIL125W, strain kgd1, active compounds read low 0.956 | locus YIR030C, strain dcg1, active compounds read low 0.985 | locus YJL092W, strain hpr5, active compounds read low 0.995 | locus YJL095W, strain BCK1 (second series), active compounds read low 0.977 | locus YJL095W, strain BCK1, active compounds read low 1.04 and 0.981 | locus YJL115W, strain asf1, active compounds read low 0.972 | locus YJL129C, strain trk1, active compounds read low 0.949 | locus YJL134W, strain LCB3, active compounds read low 0.988 | locus YJL154C, strain vps35, active compounds read low 0.972 | locus YJL164C, strain tpk1, active compounds read low 0.987 | locus YJL166W, strain qcr8, active compounds read low 0.983 | locus YJL168C, strain set2, active compounds read low 0.974 | locus YJL187C, strain SWE1 (second series), active compounds read low 0.991
active: locus YDR334W, strain swr1, active compounds read low 0.897 | locus YER155C, strain BEM2 (second series), active compounds read low 0.826
